Data taken from PubChem BioAssay (Tox21).
Records with an inconclusive call do not appear. Entries that show only a call come without a potency. Calls of active or inactive are those of the source. Calls come from the whole dose curve; as a rule, active = well fitted curve in the direction sought with a large enough effect in the repeat runs; inconclusive = weak or mixed curves; inactive = no such curve, though single readings can be large; an effect the other way counts as inactive or inconclusive.

Assay: qHTS assay to identify small molecule agonists of the retinoic acid receptor (RAR) signaling pathway (AID 1159553)
Details: C3RL4 RARE luciferase reporter, agonist, 6 h; series mostly up to 73.3 µM
Method in brief: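 C3RL4 RARE-luciferase cells were seeded at 1,000/well and grown overnight at 37 C, then exposed to compounds for 6 hr at 37 C, 5% CO2. Luciferase reagent was added and luminescence was read after 30 min at room temperature.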

SMILES | Potency
CC(C)(C)NCC(O)c1ccc(O)c(CO)c1 (stereo not drawn) | inactive
C[C@]12C[C@H](O)[C@H]3[C@@H](CCC4=CC(=O)CC[C@@]43C)[C@@H]1CC[C@@H]2C(=O)CO | inactive
NC(=O)NO | inactive
C=C(C)C(N)=O | inactive
Cc1cccc(C)c1O | inactive
C=CCOC(=O)CC(C)C | inactive
O=C(O)CN(CC(=O)O)CC(=O)O | inactive
CC(C)CC(C)CC(O)CC(C)C (stereo not drawn) | inactive
CCCCNC(=O)NS(=O)(=O)c1ccc(N)cc1 | inactive
CCCCCCCCOc1ccc(C(=O)c2ccccc2)c(O)c1 | inactive
N[C@@H](Cc1c[nH]c2ccccc12)C(=O)O | inactive
C[C@]12CC[C@@H]3c4ccc(O)cc4C[C@@H](CCCCCCCCCS(=O)CCCC(F)(F)C(F)(F)F)[C@H]3[C@@H]1CC[C@@H]2O (stereo partly drawn) | inactive
O=c1cc[nH]c(=O)[nH]1 | inactive
N[C@@H](Cc1c[nH]c2ccc(O)cc12)C(=O)O | inactive
CC(=O)c1ccc(S(=O)(=O)NC(=O)NC2CCCCC2)cc1 | inactive
CCCCCCCC(=O)OCC(O)CO (stereo not drawn) | inactive
OCCCc1ccccc1 | inactive
CN/C(=C\[N+](=O)[O-])NCCSCc1ccc(CN(C)C)o1 | inactive
CC1(C)O[C@@H]2[C@@H](CO[C@@]3(COS(N)(=O)=O)OC(C)(C)O[C@@H]23)O1 | inactive
NC(=O)OCC(COC(N)=O)c1ccccc1 | inactive
C=C(C)OC(C)=O | inactive
O=C1CCCCCN1 | inactive
NC(=O)N1c2ccccc2C=Cc2ccccc21 | inactive
Cn1cnc2c1c(=O)[nH]c(=O)n2C | inactive
Cc1cccc2ccccc12 | inactive
CC(C)Cc1ccc(C(C)C(=O)O)cc1 (stereo not drawn) | inactive
CN(C)C=O | inactive
CC(=O)Oc1ccccc1C(=O)O | inactive
CCN(CC)CCOC(=O)c1ccc(N)cc1 | inactive
Cc1cnc(NC(=O)C2=C(O)c3ccccc3S(=O)(=O)N2C)s1 | inactive

Assay: qHTS assay to identify small molecule antagonists of the estrogen related receptor (ERR) signaling pathway (AID 1224819; note: nearly all actives have a fitted effect of over 50% in size; note: potency is the fitted concentration of half-maximal effect)
Details: ERR reporter cell line, luciferase inhibition; series mostly up to 46.1 µM
Method in brief: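 ERR reporter cell line (NTP) plated at 2,000 cells/well, settled 6 h at 37C/5% CO2, then exposed to LOPAC compounds for 18 h at 37C. One-Glo luciferase luminescence read after 30 min at room temperature.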

SMILES | Potency
C[C@]12CC[C@@H]3c4ccc(O)cc4C[C@@H](CCCCCCCCCS(=O)CCCC(F)(F)C(F)(F)F)[C@H]3[C@@H]1CC[C@@H]2O (stereo partly drawn) | 7.22 µM (active)
CC(C)Cc1ccc(C(C)C(=O)O)cc1 (stereo not drawn) | inactive
CCN(CC)CCOC(=O)c1ccc(N)cc1 | inactive

Assay: qHTS assay to identify small molecule agonists of the estrogen related receptor (ERR) signaling pathway (AID 1224820)
Details: ERR reporter cell line, luciferase agonist mode; series mostly up to 46.1 µM
Method in brief: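 ERR reporter cell line (from NTP), 2,000 cells/well, incubated 6 h before compound addition, then 18 h at 37 C. Luminescence measured 30 min after One-Glo reagent at room temperature.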

SMILES | outcome
C[C@]12CC[C@@H]3c4ccc(O)cc4C[C@@H](CCCCCCCCCS(=O)CCCC(F)(F)C(F)(F)F)[C@H]3[C@@H]1CC[C@@H]2O (stereo partly drawn) | inactive
CC(C)Cc1ccc(C(C)C(=O)O)cc1 (stereo not drawn) | inactive
CCN(CC)CCOC(=O)c1ccc(N)cc1 | inactive

Assay: qHTS assay to identify small molecule antagonists of the estrogen related receptor signaling pathway with the pleiotropic PPARgamma coactivator (PGC) cell viability counter screen (AID 1224822)
Details: ERR/PGC reporter cell line viability counter screen; series mostly up to 46.1 µM
Method in brief: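 PGC/ERR cells rested 6 h, then compound-treated 17.5 h at 37 C. CellTiter-Fluor added for 30 min at 37 C, viability measured by fluorescence intensity.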

SMILES | outcome
CC(C)(C)NCC(O)c1ccc(O)c(CO)c1 (stereo not drawn) | inactive
C[C@]12C[C@H](O)[C@H]3[C@@H](CCC4=CC(=O)CC[C@@]43C)[C@@H]1CC[C@@H]2C(=O)CO | inactive
NC(=O)NO | inactive
N[C@@H](Cc1c[nH]c2ccccc12)C(=O)O | inactive
C[C@]12CC[C@@H]3c4ccc(O)cc4C[C@@H](CCCCCCCCCS(=O)CCCC(F)(F)C(F)(F)F)[C@H]3[C@@H]1CC[C@@H]2O (stereo partly drawn) | inactive
N[C@@H](Cc1c[nH]c2ccc(O)cc12)C(=O)O | inactive
CC(=O)c1ccc(S(=O)(=O)NC(=O)NC2CCCCC2)cc1 | inactive
CN/C(=C\[N+](=O)[O-])NCCSCc1ccc(CN(C)C)o1 | inactive
NC(=O)OCC(COC(N)=O)c1ccccc1 | inactive
NC(=O)N1c2ccccc2C=Cc2ccccc21 | inactive
Cn1cnc2c1c(=O)[nH]c(=O)n2C | inactive
CC(C)Cc1ccc(C(C)C(=O)O)cc1 (stereo not drawn) | inactive
CC(=O)Oc1ccccc1C(=O)O | inactive
CCN(CC)CCOC(=O)c1ccc(N)cc1 | inactive
Cc1cnc(NC(=O)C2=C(O)c3ccccc3S(=O)(=O)N2C)s1 | inactive

Assay: qHTS assay to identify small molecule agonists of the estrogen related receptor signaling pathway with the pleiotropic PPARgamma coactivator (PGC) (AID 1224823)
Details: ERR/PGC reporter cell line, luciferase agonist mode; series mostly up to 46.1 µM
Method in brief: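 PGC/ERR reporter cells seeded 6 h, then exposed to compounds (23 nL in DMSO) for 18 h at 37 C. One-Glo luciferase luminescence read after 30 min at room temperature.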

SMILES | outcome
C[C@]12CC[C@@H]3c4ccc(O)cc4C[C@@H](CCCCCCCCCS(=O)CCCC(F)(F)C(F)(F)F)[C@H]3[C@@H]1CC[C@@H]2O (stereo partly drawn) | inactive
CC(C)Cc1ccc(C(C)C(=O)O)cc1 (stereo not drawn) | inactive
CCN(CC)CCOC(=O)c1ccc(N)cc1 | inactive

Assay: qHTS assay to identify small molecule antagonists of the estrogen related receptor (ERR) signaling pathway from Tox21 library - cell viability counter screen (AID 1224834); note: nearly all actives have a fitted effect of over 30% in size
Details: ERR reporter cells viability, CellTiter-Fluor, 17.5 h; series mostly up to 92.4 µM
Method in brief: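 ERR reporter cells, 2,000 per well, rested 6 h, then exposed to compound in DMSO for 17.5 hours at 37 C. Viability read as fluorescence after 30 min with CellTiter-Fluor.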

SMILES | Potency
CC(C)(C)NCC(O)c1ccc(O)c(CO)c1 (stereo not drawn) | inactive
C[C@]12C[C@H](O)[C@H]3[C@@H](CCC4=CC(=O)CC[C@@]43C)[C@@H]1CC[C@@H]2C(=O)CO | inactive
NC(=O)NO | inactive
C=C(C)C(N)=O | inactive
Cc1cccc(C)c1O | inactive
C=CCOC(=O)CC(C)C | inactive
O=C(O)CN(CC(=O)O)CC(=O)O | inactive
CC(C)CC(C)CC(O)CC(C)C (stereo not drawn) | inactive
CCCCNC(=O)NS(=O)(=O)c1ccc(N)cc1 | inactive
CCCCCCCCOc1ccc(C(=O)c2ccccc2)c(O)c1 | inactive
N[C@@H](Cc1c[nH]c2ccccc12)C(=O)O | inactive
O=c1cc[nH]c(=O)[nH]1 | inactive
N[C@@H](Cc1c[nH]c2ccc(O)cc12)C(=O)O | inactive
CC(=O)c1ccc(S(=O)(=O)NC(=O)NC2CCCCC2)cc1 | inactive
CCCCCCCC(=O)OCC(O)CO (stereo not drawn) | inactive
OCCCc1ccccc1 | inactive
CN/C(=C\[N+](=O)[O-])NCCSCc1ccc(CN(C)C)o1 | inactive
CC1(C)O[C@@H]2[C@@H](CO[C@@]3(COS(N)(=O)=O)OC(C)(C)O[C@@H]23)O1 | inactive
NC(=O)OCC(COC(N)=O)c1ccccc1 | inactive
C=C(C)OC(C)=O | inactive
O=C1CCCCCN1 | inactive
NC(=O)N1c2ccccc2C=Cc2ccccc21 | inactive
Cn1cnc2c1c(=O)[nH]c(=O)n2C | inactive
Cc1cccc2ccccc12 | inactive
CC(C)Cc1ccc(C(C)C(=O)O)cc1 (stereo not drawn) | inactive
CN(C)C=O | inactive
CC(=O)Oc1ccccc1C(=O)O | inactive
CCN(CC)CCOC(=O)c1ccc(N)cc1 | inactive
Cc1cnc(NC(=O)C2=C(O)c3ccccc3S(=O)(=O)N2C)s1 | inactive
